Experiment [1] is described as follows: stimulators of nuclear beta-catenin in C2C12, primary screen, imaging, WNT3A-conditioned medium, mouse C2C12, NPC library (AID 1117326; in the data active = nuclear beta-catenin stimulation mostly above about 4.2%, no sharp cut-off; inactive = mostly below about 10%). Conditions: stronger effect = higher value.
Experiment [2] is described as follows: stimulators of insulin release from INS-1E, primary screen, cell-based, 5 mM glucose, NPC library (AID 1117329;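 active = compound raises insulin release from rat beta cells at 5 mM glucose, no numeric limit stated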). Conditions: rat INS-1E insulin secretion, at 10 µM, stronger effect = higher value.
Experiment [3] is described as follows: growth inhibition of GSK3B-pretreated HCT116 cells – cell-based, CellTiter-Glo, 0.2 to 20 µM (AID 1117336;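 active = compounds lowering colon cancer cell viability after pretreatment blocking the GSK3B kinase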). The settings on record: HCT116 viability after GSK3B inhibitor, at 20 µM, stronger effect = higher value. On the technique in general: Cellular ATP, detected with luciferase, serves as a proxy for viable cell number.
A short description of experiment [4]: inhibition of endothelial tube formation, primary screen, imaging, VEGF stimulated, CD31 staining, tube area, NPC library (AID 1117340;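 active = compound that reduces growth-factor-driven endothelial tube area in a mixed cell culture, no cutoff stated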). The settings on record: VEGF-stimulated ADSC/ECFC co-culture, at 10 µM, stronger effect = higher value.
The nature of experiment [5]: glucagon-like peptide 1 release enhancers, primary assay, NCI-H716 cell line, NPC library (AID 1117341;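 active = compound raises GLP1 secretion from the human gut endocrine cells, with no numeric limit stated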). Conditions: NCI-H716 cells, at 10 µM, stronger effect = higher value.
Experiment [6] in a line: HCT116 colon cancer cell growth inhibition, primary screen, CellTiter-Glo luminescence, NPC library (AID 1117342;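 active = compounds that lower survival of HCT116 colon cancer cells in the luminescence readout, no numeric limit stated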). Conditions: at 20 µM (top of the series).
A short description of experiment [7]: CellTiter-Glo luminescent readout of SW480 viability loss, NPC library primary (AID 1117343;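 active = compounds that lower viability of the colon cancer cells in the luminescence readout, with no numeric limit stated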). The settings on record: CellTiter-Glo luminescence; at 20 µM (top of the series).
A short description of experiment [8]: decreased DLD-1 cellular survival, CellTiter-Glo luminescent readout, NPC compound collection, primary HTS (AID 1117346;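 active = compounds that lower survival of DLD-1 colon cancer cells in the luminescence readout, no cutoff given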). Conditions: DLD-1 viability, CellTiter-Glo luminescence; at 20 µM (top of the series).
Experiment [9] addresses 6-phosphogluconate dehydrogenase, decarboxylating (Homo sapiens) (UniProt P52209). As to the kind of experiment: 6PGD enzyme inhibitors, primary screen, biochemical, human, recombinant enzyme, NADPH absorbance (AID 1159550;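 active = at least 20% inhibition of 6-phosphogluconate dehydrogenase activity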). The settings on record: recombinant 6PGD, NADPH absorbance 341 nm; at 10 µM; stronger effect = higher value.
A short description of experiment [10]: differential killing of epithelial or mesenchymal cells, primary screen, imaging, PC-3E GFP, TEM4-18 mCherry, co-culture (AID 1345086;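 active = compounds killing one labelled cell type while sparing the other, by normalised counts and ratio limits, not self-fluorescent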;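 as to all read-outs here: cells exposed to compound for 72 h before imaging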;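 as to red/green cell ratio (normalised): normalised mesenchymal count divided by normalised epithelial count so high means epithelial killing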). The settings on record: imaging cell counts, at 1 µM; for red/green cell ratio (normalised): actives lie on both sides, counts scaled to control wells, 1 = unselective.
Experiment [11] can be described thus: survival rescue of mitochondrial mutant cells in low glucose, primary screen, MELAS cybrids, Rieske KO mouse fibroblasts, CellTiter-Glo (AID 1508586;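 active = mean z-score across replicates of 1.96 or higher in either the MELAS or the Rieske mutant cell line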;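 also: z relative to plate mean and SD of compound and empty wells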).
Experiment [12] concerns the target NAD(+) hydrolase SARM1 (Homo sapiens) (UniProt Q6SZW1). As to the kind of experiment: SARM1 TIR NADase inhibitors, cell lysate, NAD-Glo luminescence (AID 1508614;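 active = compound whose remaining NAD level is above about 45 nM, limit read from the data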;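 also: higher remaining NAD means stronger inhibition of SARM1 NADase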). The settings on record: SAM-TIR HEK293T lysate NADase, at 1 µM, stronger effect = higher value.
The target of experiment [13] is Mitogen-activated protein kinase 7 (Homo sapiens) (UniProt Q13164). As to the kind of experiment: ERK5 transactivation activators in reporter cells, primary screen, cell-based, HTS (AID 1508626;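 active = luciferase signal above three times the same-plate solvent-only control wells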;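 also: luciferase driven by Gal4-ERK5 fusion binding five Gal4 sites before minimal TATA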). Conditions: HeLa Gal4-ERK5 transactivation, 18 h, at 5 µM, stronger effect = higher value.
A further experiment concerns F380Y. Description: modulators of BK channel variants, profiling panel, selectivity assay, cell-based, U2OS BacMam, thallium flux, beta subunits (AID 1259406).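 Also: initial slope of Thallos dye fluorescence rise after thallium is added; log ratio against the mean of 0.3% DMSO vehicle wells on the same plate.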 The settings on record: at 30 µM.
The next experiment has as its system F380Y/beta2Delta. The description is as above. Conditions: at 30 µM.
For experiment [14], the target named is Calcium-activated potassium channel subunit alpha-1 (Homo sapiens) + Leucine-rich repeat-containing protein 26 (Homo sapiens) (UniProt Q12791+Q2I0M4). The experiment is described as above. Conditions: F380Y/Slo1WT/gamma1, at 30 µM.
The subject of the next experiment is R275C. Described as above. Conditions: at 30 µM.
The subject of a further experiment is R275C/beta1. The experiment is described as above. Conditions: at 30 µM.
The subject of the next experiment is R275C/beta2Delta. The description is as above. The settings on record: at 30 µM.
A short description of experiment [15]: sensitizers of A549 cells to miR-34 induction, primary screen, imaging, A549 dox-inducible miR-34, nuclei and caspase counts (AID 1347080;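 active = compounds whose cell count with miR-34 switched on is under 0.7 times the count with it off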). The settings on record: A549 miR-34 inducible, Hoechst nuclei count, 48 h.
Where [16] appears, read: measured here: epithelial PC-3E GFP cell survival.
[17] abbreviates: measured here: mesenchymal TEM4-18 mCherry cell survival.
Where [18] appears, read: MELAS cybrid survival, CellTiter-Glo 48 h, stronger effect = higher value.
The mark [19] stands for this setting: Rieske KO mouse fibroblast survival, CellTiter-Glo 72 h.

Structures are written as SMILES. Values joined by “and” are separate entries in the source; they are usually repeats but may differ in a detail not shown here. Equal values may be shown once. Active and inactive are the calls of the source.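 The calls were made as follows, unless noted: active = thallium flux through the channel raised or lowered by more than 3 SD from vehicle-only wells, actives on both sides; inactive = the rest.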

Chain of Calcium-activated potassium channel subunit alpha-1 (Homo sapiens) + Leucine-rich repeat-containing protein 26 (Homo sapiens) (Q2I0M4 whole entry, looked up, one chain of several): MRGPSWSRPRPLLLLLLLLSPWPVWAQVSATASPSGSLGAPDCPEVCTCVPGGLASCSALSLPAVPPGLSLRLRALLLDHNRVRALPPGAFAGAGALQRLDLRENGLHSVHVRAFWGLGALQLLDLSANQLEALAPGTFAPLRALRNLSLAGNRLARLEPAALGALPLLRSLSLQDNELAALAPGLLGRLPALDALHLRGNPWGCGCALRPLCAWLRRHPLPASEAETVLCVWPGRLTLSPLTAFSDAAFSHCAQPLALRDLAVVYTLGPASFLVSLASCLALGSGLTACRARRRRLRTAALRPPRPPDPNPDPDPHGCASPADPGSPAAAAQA
Chain of NAD(+) hydrolase SARM1 (Homo sapiens) (Q6SZW1 whole entry, looked up, the tested form may be a part): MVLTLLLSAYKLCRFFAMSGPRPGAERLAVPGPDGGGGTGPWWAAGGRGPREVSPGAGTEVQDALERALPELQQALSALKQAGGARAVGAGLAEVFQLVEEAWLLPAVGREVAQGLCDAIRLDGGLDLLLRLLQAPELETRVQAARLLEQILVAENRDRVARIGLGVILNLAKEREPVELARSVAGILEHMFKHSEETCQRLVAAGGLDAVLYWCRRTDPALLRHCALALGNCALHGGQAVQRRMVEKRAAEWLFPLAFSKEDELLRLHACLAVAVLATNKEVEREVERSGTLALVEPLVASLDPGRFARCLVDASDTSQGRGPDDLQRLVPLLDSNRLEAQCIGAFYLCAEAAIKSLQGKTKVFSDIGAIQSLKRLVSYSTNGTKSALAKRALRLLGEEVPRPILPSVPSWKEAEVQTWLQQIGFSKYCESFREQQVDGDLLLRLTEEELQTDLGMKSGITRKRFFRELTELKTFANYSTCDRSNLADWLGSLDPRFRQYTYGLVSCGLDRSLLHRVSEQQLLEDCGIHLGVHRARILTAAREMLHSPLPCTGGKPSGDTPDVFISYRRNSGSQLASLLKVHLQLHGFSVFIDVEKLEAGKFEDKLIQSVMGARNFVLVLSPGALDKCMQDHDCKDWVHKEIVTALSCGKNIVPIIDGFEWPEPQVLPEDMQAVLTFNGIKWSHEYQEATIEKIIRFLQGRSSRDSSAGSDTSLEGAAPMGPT
Chain of Mitogen-activated protein kinase 7 (Homo sapiens) (Q13164 whole entry, looked up, the tested form may be a part): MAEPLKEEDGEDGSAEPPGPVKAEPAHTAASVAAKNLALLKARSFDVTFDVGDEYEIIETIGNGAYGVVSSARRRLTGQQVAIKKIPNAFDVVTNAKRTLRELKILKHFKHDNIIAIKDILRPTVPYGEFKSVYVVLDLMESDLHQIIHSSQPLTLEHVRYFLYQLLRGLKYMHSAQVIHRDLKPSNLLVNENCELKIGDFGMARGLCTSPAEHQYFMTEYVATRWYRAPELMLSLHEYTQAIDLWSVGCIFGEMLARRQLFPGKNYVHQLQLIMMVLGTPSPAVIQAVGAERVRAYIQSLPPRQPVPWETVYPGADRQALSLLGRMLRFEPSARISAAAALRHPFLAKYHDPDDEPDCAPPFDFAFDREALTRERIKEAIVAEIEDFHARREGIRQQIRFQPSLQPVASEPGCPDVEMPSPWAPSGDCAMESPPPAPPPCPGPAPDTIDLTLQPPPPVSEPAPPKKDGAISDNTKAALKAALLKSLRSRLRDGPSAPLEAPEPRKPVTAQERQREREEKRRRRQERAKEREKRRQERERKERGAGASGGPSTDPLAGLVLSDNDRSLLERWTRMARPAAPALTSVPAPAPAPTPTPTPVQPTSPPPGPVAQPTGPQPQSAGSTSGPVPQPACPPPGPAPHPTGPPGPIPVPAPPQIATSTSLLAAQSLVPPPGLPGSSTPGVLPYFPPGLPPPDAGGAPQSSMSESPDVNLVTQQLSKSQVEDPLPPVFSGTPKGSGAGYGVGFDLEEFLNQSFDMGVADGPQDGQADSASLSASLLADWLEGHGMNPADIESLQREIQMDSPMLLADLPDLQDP
Chain of 6-phosphogluconate dehydrogenase, decarboxylating (Homo sapiens) (P52209 whole entry, looked up): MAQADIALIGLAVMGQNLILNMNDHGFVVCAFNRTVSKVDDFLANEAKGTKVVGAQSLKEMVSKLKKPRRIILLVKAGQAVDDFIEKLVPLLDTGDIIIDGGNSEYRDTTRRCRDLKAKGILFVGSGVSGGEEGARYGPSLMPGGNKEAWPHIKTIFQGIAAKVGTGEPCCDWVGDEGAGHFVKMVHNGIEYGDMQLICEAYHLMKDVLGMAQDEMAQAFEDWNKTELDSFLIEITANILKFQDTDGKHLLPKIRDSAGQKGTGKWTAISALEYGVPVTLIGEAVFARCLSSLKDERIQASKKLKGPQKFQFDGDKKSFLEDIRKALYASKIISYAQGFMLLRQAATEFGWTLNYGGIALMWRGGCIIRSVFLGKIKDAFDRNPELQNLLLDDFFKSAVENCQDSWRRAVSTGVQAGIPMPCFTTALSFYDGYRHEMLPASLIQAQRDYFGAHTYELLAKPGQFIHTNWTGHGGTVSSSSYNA

`CCCN1C[C@H](CSC)C[C@@H]2c3cccc4[nH]cc(c34)C[C@H]21`: the nuclear beta-catenin stimulation in experiment [1] (at 10 µM) is 0.2% (inactive); in experiment [1] (stimulation, at 2 µM) it was -1.1%. The insulin secretion stimulation in experiment [2] is 3.5% (inactive). Besides, the viability decrease in experiment [3] was 20.2% (inactive). In addition, the tube area decrease in [4] is -5.3% (inactive). The GLP1 secretion stimulation in experiment [5] is 5.1% (inactive). The inhibition of viability in [6] is 45.7% (inactive). For the same compound, the values for the viability decrease (inhibition) in experiment [7] and in [8] were -2.1% (inactive) and 7.8% (inactive), respectively. In addition, the inhibition in experiment [9] is 0.728% (inactive). The red/green cell ratio (normalised) in [10] was 1.38 (inactive). Moreover, the normalised cell number came out at 0.91 in experiment [10] (setting [16]) and 1.25 in experiment [10] (setting [17]). Further, the z-score in experiment [11] (setting [18]) is 0.448 (inactive) and 0.276 (inactive); in experiment [11] (setting [19]) it was -0.203 and -0.419. The remaining NAD in experiment [12] is 10 nM (inactive). The luciferase signal in experiment [13] was 40 AU (inactive). Moreover, the log fold change Tl+ flux in the experiment on F380Y is -0.0179 (inactive); in the experiment on F380Y/beta2Delta, 0.0229 (inactive); in experiment [14], -0.0185 (inactive); in the experiment on R275C, -0.00135 (inactive); in the experiment on R275C/beta1 it was -0.0389 (inactive); in the experiment with R275C/beta2Delta it was -0.00636 (inactive).

For the compound `CC(=O)OCC(=O)[C@@]1(O)CC[C@H]2[C@@H]3CCC4=CC(=O)C=C[C@]4(C)[C@H]3[C@@H](O)C[C@@]21C`, the nuclear beta-catenin stimulation in experiment [1] (at 10 µM) is 1.2% (inactive); in experiment [1] (stimulation, at 2 µM) it was 0%. Moreover, the insulin secretion stimulation in experiment [2] is 1% (inactive). Moreover, the viability decrease in [3] is 6.6% (inactive). In addition, the tube area decrease in experiment [4] was 5.5% (inactive). Besides, the GLP1 secretion stimulation in experiment [5] is 1.2% (inactive). Also, the inhibition of viability in experiment [6] was -4.6% (inactive). The viability decrease (inhibition) in [7] is -9.3% (inactive); in [8] it was -10.8% (inactive). Moreover, in experiment [9], the inhibition is 20% (inactive). The fold change in experiment [15] (stronger effect = lower value, cell number ratio, induced over uninduced) was 0.981 (inactive); in [15] (measured here: relative caspase fold change +Dox/-Dox) it was 0.792. Further, the cell count in experiment [15] (measured here: total cells with miR-34 induction, stronger effect = lower value) worked out at 8020; in [15] (measured here: total cells without miR-34 induction), 8180. In addition, the remaining NAD in [12] is 10 nM (inactive). For the same compound, the luciferase signal in [13] is 60 AU (inactive). In addition, the log fold change Tl+ flux in the experiment on F380Y was 0.0438 (inactive); in the experiment with F380Y/beta2Delta, -0.0297 (inactive); in [14], 0.072 (inactive); with R275C, -0.0254 (inactive); in the experiment on R275C/beta1, 0.0604 (inactive); in the experiment on R275C/beta2Delta it was 0.0146 (inactive).

With `NC(N)=NC(=O)c1nc(Cl)c(N)nc1N`, the nuclear beta-catenin stimulation in experiment [1] (at 10 µM) is 0.7% (inactive); in experiment [1] (stimulation, at 2 µM), -2%. Further, the insulin secretion stimulation in experiment [2] is 4.35% (inactive). In addition, in experiment [3], the viability decrease was 3.2% (inactive). Further, the tube area decrease in experiment [4] is 1.1% (inactive). Moreover, the GLP1 secretion stimulation in experiment [5] was 2% (inactive). In addition, the inhibition of viability in experiment [6] is 3% (inactive). Further, the figures for the viability decrease (inhibition) in [7] and in experiment [8] were 1.8% (inactive) and -11.5% (inactive), respectively. Also, in experiment [9], the inhibition is 7.13% (inactive). Further, the red/green cell ratio (normalised) in experiment [10] was 0.85 (inactive). Moreover, the normalised cell number in experiment [10] (setting [16]) was found to be 1.29; in experiment [10] (setting [17]) it was 1.1. Moreover, the z-score was -0.14 (inactive) and -0.352 (inactive) and 0.738 (inactive) in experiment [11] (setting [18]); 0.245 and 0.664 and 0.681 in experiment [11] (setting [19]). The remaining NAD in experiment [12] is 10 nM (inactive). In addition, the luciferase signal in experiment [13] is 44 AU (inactive). Also, the log fold change Tl+ flux in the experiment on F380Y was -0.00821 (inactive); in the experiment on F380Y/beta2Delta it was -0.0347 (inactive); in experiment [14], 0.0238 (inactive); with R275C, -0.0162 (inactive); in the experiment on R275C/beta1, 0.0417 (inactive); in the experiment on R275C/beta2Delta, -0.00743 (inactive).

In general, inhibition refers to the change of the read-out against control, counted positive when it falls.

Source of the values: PubChem BioAssay.
